# gsp agonist: activates gsp, the McCune-Albright syndrome mutation; Potency, µM (series often up to 76.9 µM), for inactives: top-dose activation (cAMP increase), usual class: activators; gsp mutant cells, cAMP HTRF, 30 min; 340,000 tested, 0.13% active; active = well fitted activation curve with a large enough effect; inconclusive = small, poorly fitted or top-dose-only effect, or another doubt; inactive = no such curve, though single readings can be large or run the other way; cell line not stated here;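 also: phosphodiesterase inhibitor Ro 20-1724 added with compounds to block cAMP breakdown; potency is read from the fitted curve at half-maximal effect; nearly all actives have a fitted effect of over 60% in size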
#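 Cells in DMEM/10% FBS with G418 were pretreated with compounds in DMSO plus […] (300 uM stock) for 30 min at 37C. cAMP was measured by HTRF (cAMP-d2 plus anti-cAMP antibody-K) after 30 min at room temperature.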
# RXFP1 agonist: RXFP1 (human) receptor agonism; HEK293T-RXFP1 cAMP TR-FRET, 30 min; response scale: percent of porcine relaxin response, buffer zero; Q9HBX9; 370,000 tested, 0.3% active; Potency, µM (titrated, usually from 57.5 µM), for inactives: at the highest dose activation, hits mostly activators; active = well fitted activation curve with a large enough effect; inconclusive = small, poorly fitted or top-dose-only effect; also: potency is read from the fitted curve at half-maximal effect; % is scaled to controls: 0 for no effect and ±100 for the full control effect; nearly all actives have a fitted effect of over 60% in size
#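 HEK293T cells stably expressing RXFP1 were pretreated with the PDE4 inhibitor Ro 20174, exposed to compounds for 30 min at 37C, lysed, and cAMP was read by TR-FRET. Data normalized to buffer (basal) and 29 nM porcine relaxin (100%).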
# TSHR antag: human thyrotropin receptor antagonism; TSHR-expressing cells, TSH-stimulated cAMP HTRF, 2 h; stronger effect = lower value; activity change, negative = inhibition, % at 11.5 µM; 330,000 tested, 0.2% active;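 active = activity change below a set negative limit, meaning inhibition stronger than a set level, cut at about -70% in these data; inconclusive = activity change between two set negative limits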; also: % is scaled to controls: 0 for no effect and ±100 for the full control effect
# Target sequence (P16473 whole entry, looked up): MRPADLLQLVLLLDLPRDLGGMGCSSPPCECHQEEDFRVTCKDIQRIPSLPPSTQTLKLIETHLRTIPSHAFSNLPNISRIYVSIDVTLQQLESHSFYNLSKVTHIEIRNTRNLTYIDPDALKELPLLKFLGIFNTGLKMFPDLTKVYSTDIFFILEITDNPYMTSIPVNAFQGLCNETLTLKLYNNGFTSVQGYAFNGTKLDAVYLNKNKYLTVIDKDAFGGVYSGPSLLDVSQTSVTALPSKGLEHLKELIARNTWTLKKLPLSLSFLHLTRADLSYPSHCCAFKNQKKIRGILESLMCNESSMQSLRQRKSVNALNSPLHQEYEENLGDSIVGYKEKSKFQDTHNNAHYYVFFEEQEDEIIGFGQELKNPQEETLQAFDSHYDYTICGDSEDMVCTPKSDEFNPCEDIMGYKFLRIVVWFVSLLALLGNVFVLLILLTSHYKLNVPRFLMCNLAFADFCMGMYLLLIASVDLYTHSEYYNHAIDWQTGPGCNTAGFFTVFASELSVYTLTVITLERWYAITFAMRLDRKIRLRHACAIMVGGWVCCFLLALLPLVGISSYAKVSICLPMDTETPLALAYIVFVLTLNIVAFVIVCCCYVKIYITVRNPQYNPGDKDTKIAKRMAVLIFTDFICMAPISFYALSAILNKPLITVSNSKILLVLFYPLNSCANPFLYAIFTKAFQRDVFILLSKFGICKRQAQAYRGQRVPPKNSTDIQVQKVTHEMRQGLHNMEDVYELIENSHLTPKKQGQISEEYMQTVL
#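 Antagonism was scored as loss of TSH-driven cAMP in TSHR cells, stimulated with 4nM TSH (EC80) for 2 hours at 37 deg C and detected by homogeneous HTRF competition immunoassay.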
# RXFP1 antagonist: blocks the human relaxin receptor RXFP1; 350,000 tested, 0.59% active; HEK293-RXFP1, relaxin-stimulated cAMP HTRF, 30 min; stronger effect = lower value; activity change, negative = inhibition, % at 57.5 µM;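 active = activity change of -60% or lower, but not beyond a set lower limit; inconclusive = change between -60% and -40%, or beyond the set limit; inactive = change above -40%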; also: % is scaled to controls: 0 for no effect and ±100 for the full control effect
# gsp antagonist: antagonists of gsp mutant (McCune-Albright syndrome) | gsp-mutant cells, cAMP HTRF, 30 min | 340,000 tested, 0.4% active | Potency, µM (titrated, usually from 76.9 µM), inactives show top-dose activity change, negative = inhibition, usual class: inhibitors; calls by dose curve; cell line not stated here;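 also: intracellular cAMP measured with PDE inhibitor Ro 20-1724 present during compound exposure; potency is read from the fitted curve at half-maximal effect; % is scaled to controls: 0 for no effect and ±100 for the full control effect; nearly all actives have a fitted effect of over 65% in size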
#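 Cells in G418 medium, seeded 16-24 h, 37C; buffer exchange to DPBS + 1 mM CaCl2, 0.5 mM MgCl2, 0.05% BSA; cpds in DMSO + […] (300 uM stock), 30 min 37C; HTRF cAMP detection.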
# Starred values were filed as active, the others as inactive; ? = inconclusive; . = no result given; [ ] = remark or other dose. Most compounds without a hit are left out; they make up all but 1% or so of the library.
SMILES,gsp agonist,RXFP1 agonist,TSHR antag,RXFP1 antagonist,gsp antagonist
O=c1[nH]c(=S)[nH]c(O)c1N=Nc1ccc2c(c1)OCCO2,1%[15.4 µM],3%,1,-95*,-25%
C[C@H]1CNCCc2ccc(Cl)cc21,.,.,.,-10,.
C[n+]1c(-c2ccccc2)cc(-c2ccc(Cl)cc2)cc1-c1ccccc1,32%,3%,10,-88*,-4%
C[C@]12CC[C@H]3[C@@H](CCC4=CC(=O)CC[C@@]43C)[C@@H]1CC[C@@H]2C(=O)O,.,.,.,-27,.
O=C1NC(=O)N(Cc2ccco2)C(=O)/C1=C/c1cccn1CCOc1ccccc1Cl,-8%,-1%,-11,-61*,30%
CCN(CC)CCc1c[nH]c2ccccc12,.,.,.,10,.
COc1ccc(CNCCc2c(C)[nH]c3ccc(OC(F)(F)F)cc23)c(OC)c1,?,0%,-6,-83*,-1%
O=C(N[C@H]1N=C(c2ccccc2F)c2cccc3c2N(CC3)C1=O)c1cc2ccccc2[nH]1,.,.,.,-23,.
CCc1ccc(N2C(=O)NC(=O)/C(=C\C=C\c3ccco3)C2=O)cc1,0%,1%,12,-27,-13%
O=C(O)c1ccc2c(c1)C1C(Cl)C(Sc3ccccc3[N+](=O)[O-])CC1C(c1cccc([N+](=O)[O-])c1)N2 (centres undefined),-1%[15.4 µM],-1%,4,-89*,-53%
CN(C)c1ccc(-[n+]2c(-c3ccccc3)cc(-c3ccccc3)cc2-c2ccccc2)cc1,?,8%,-40,-105*,-24%
O=c1c2ccccc2nc(/C=C/c2ccccc2)n1-c1ccc(O)cc1,-5%,1%,2,-12,-22%
COc1ccc(C(=O)C2CCCN(Cc3ccon3)C2)c(OC)c1 (centres undefined),4%,4%,12,1,50µM*
O=c1[nH]c(=S)n(Cc2ccc(F)cc2)c(O)c1C=NCc1ccc2c(c1)OCO2,?,25µM*,-2,6,9%
COC(=O)C1=C(c2ccc3ccccc3c2)C[C@@H]2CC[C@H]1N2C,?,-1%,38,.,5%
CC1Sc2c(C(=O)O)c(=O)c3cc(F)c(N4CCNCC4)cc3n21 (centres undefined),.,.,.,-3,.
Cc1cc2c(C(F)(F)F)cc(=O)oc2c2c1NCCC2,16µM*,4%,25,1,1%
COC(=O)C1=C(c2ccc(-c3ccccc3)c(F)c2)C[C@@H]2CC[C@H]1N2C(=O)NCc1ccco1,-8%,-1%,-83*,.,-19%
c1ccc(CCCN2CCN(CCOC(c3ccccc3)c3ccccc3)CC2)cc1,.,.,5,.,-10%
Cc1ccccc1CN1C(=O)CN=C(c2ccccc2)c2cc(Cl)ccc21,.,1%,.,-95*,.
Nc1ccccc1C(=O)OCC(O)CO (centres undefined),.,.,.,-3,.
CCOc1ccc(-c2c(C)n(-c3ccc(OCC)cc3)c3[n+]2CCCCC3)cc1,?,2%,-20,?,?
CCc1cc2c(s1)N(CC(=O)OC)C(=O)CN=C2c1ccccc1OC,0%,0%,2,-3,-6%
C=CCc1cc(C=C2C(=O)NC(=O)NC2=O)cc(OC)c1OCc1ccc(C(=O)O)cc1,-1%,1%,6,-4,-23%
Cc1ccc(-c2cc(-c3ccccc3)cc(-c3ccccc3)[n+]2-c2ccccc2)cc1,.,2%,-94*,.,50µM*
SMILES,gsp agonist,RXFP1 agonist,TSHR antag,RXFP1 antagonist,gsp antagonist
C#CC(O)(C=CCl)CC (centres undefined),.,.,.,-8,.
Clc1ccccc1N1CCNCC1,.,.,.,9,.
CCON=C(CC)C1=C(O)CC(c2c(C)cc(C)cc2C)CC1=O (centres undefined),.,.,.,-34,.
CCN(CC)c1ccc(/C=C2/C(=O)NC(=O)N(CC3CCCO3)C2=O)cc1 (centres undefined),0%,-2%,18,18,-25%
O=C(c1ccc(Cl)cc1)C1CCCN(Cc2ccc3c(c2)OCCO3)C1 (centres undefined),-5%[15.4 µM],0%,3,-73*,7%
COc1ccc(CC2(CCc3ccncc3)C(=O)NC(=O)NC2=O)c(OC)c1,?,-1%,22,7,-2%
Cc1ccc(-c2cc(-c3ccc(C)cc3)[n+](-c3ccccc3)c(-c3ccc(C)cc3)c2)cc1,.,0%,?,.,-23%
CCN1CCCC1CNC(=O)C(O)(c1ccccc1)c1ccccc1 (centres undefined),.,.,.,5,.
CN1CCN(S(=O)(=O)c2cccc(C(=O)N3CCN(c4ccccc4F)CC3)c2)CC1,?,1%,4,5,4%
CC(C)(C)NS(=O)(=O)c1ccc(OCC(=O)N2CCN(Cc3ccccc3)CC2)cc1,-4%[15.4 µM],-1%,-9,-5,-1%
COC(=O)C1=C(c2ccc(-c3ccccc3)c(F)c2)C[C@@H]2CC[C@H]1N2C(=O)NC1CC1,-14%,0%,-41,.,?
CC(Cc1ccc2c(c1)OCO2)NO (centres undefined),.,.,.,14,.
COc1cc(CC2(CCc3ccncc3)C(=O)NC(=O)NC2=O)cc(OC)c1OC,4%,0%,4,-79*,6%
O=c1cc(C(F)(F)F)c2cc3c4c(c2o1)CCCN4CCC3,10µM*,9%,12,5,2%
CC/C(=C\C=C\[C@@H]1C=C[C@@H]2CCC[C@H]2[C@@H]1C(=O)c1ccc[nH]1)[C@@H]1O[C@@H]([C@@H](C)C(=O)O)CC[C@@H]1C,-17%,-1%,-72*,?,?
Fc1ccc(C(OCCN2CCN(CCCc3ccccc3)CC2)c2ccc(F)cc2)cc1,.,.,-8,-73*,.
COc1ccc(OC)c(CNCCc2ccc(OC)c(OC)c2)c1,-19%,-1%,-3,10,3%
COC(=O)c1c(Sc2ccccc2)c2ccccc2n1C,?,14%,6,-11,2%
Sc1ccccc1Cl,.,.,.,-6,.
CC(C)(C)c1cc(C=C(C#N)C#N)cc(C(C)(C)C)c1O,.,1%,-81*,.,?
CNC(=O)Oc1cc2c(cc1C(C)(C)C)CCC2,?,.,.,-86*,-2%
CC(=O)c1c(O)cc2c3c1OC(C)(C)C1CCC(C)(CC31)O2 (centres undefined),-53%,.,.,-4,.
O=c1oc2ccccc2c(O)c1[C@H]1c2ccc(O)cc2Oc2c1c(=O)oc1ccccc21,21%,18µM*,-20,0,5%

# Screening results as filed in PubChem BioAssay.
